High-throughput results deposited in PubChem by The Scripps Research Institute Molecular Screening Center.
PAFAH1B3 inh – PAFAH1B3 enzyme inhibitors, primary screen, biochemical, fluorescence polarization, human | Platelet-activating factor acetylhydrolase IB subunit alpha1 (Homo sapiens), Q15102 | recombinant PAFAH1B3, FP-rhodamine probe | inhibition, % at 3.39 µM | 340,000 tested, 0.28% active | AID 492972, 2010;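 active = inhibition above the screen-wide average of all tested compounds plus 3 SD, cut at about 25% in these data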;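 note: 0% = enzyme with DMSO only and 100% = wells lacking PAFAH1B3 protein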
Target sequence (Q15102 whole entry, looked up): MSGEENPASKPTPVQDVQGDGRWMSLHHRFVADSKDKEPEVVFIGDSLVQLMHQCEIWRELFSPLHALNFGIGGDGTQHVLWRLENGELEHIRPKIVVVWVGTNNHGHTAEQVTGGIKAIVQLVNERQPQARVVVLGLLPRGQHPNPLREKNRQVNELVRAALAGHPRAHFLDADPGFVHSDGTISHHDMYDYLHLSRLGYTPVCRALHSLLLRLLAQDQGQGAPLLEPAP
ZTA counter – counter-screen for EBNA-1 inhibitors: inhibitors of Epstein-Barr virus ZTA | AID 2234 | inhibition, % at 11 µM | 320,000 tested, 0.15% active | ZTA-DNA binding, fluorescence polarization; in the data active = inhibition above about 33%
Target sequence (P03206 whole entry, looked up): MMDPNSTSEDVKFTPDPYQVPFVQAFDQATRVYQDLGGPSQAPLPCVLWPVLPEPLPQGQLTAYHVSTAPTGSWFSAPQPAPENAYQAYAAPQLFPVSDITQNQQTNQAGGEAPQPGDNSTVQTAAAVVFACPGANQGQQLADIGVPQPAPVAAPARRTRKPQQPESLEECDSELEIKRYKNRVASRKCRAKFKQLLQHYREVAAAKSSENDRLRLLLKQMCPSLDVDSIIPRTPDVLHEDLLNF
PAFAH2 FP inh – PAFAH2 enzyme inhibitors, primary screen, biochemical, fluorescence polarization, human; Platelet-activating factor acetylhydrolase 2, cytoplasmic (Homo sapiens), Q99487; recombinant PAFAH2, FP-rhodamine activity probe; inhibition, % at 3.39 µM; 340,000 tested, 0.99% active; AID 492956, 2010;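 active = inhibition above the mean over all tested compounds plus 3 SD, cut at about 30% in these data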;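 note: inhibitors block probe labeling of enzyme so polarization drops; 0% = enzyme with DMSO and 100% = wells lacking PAFAH2 protein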
EBNA-1 inh – EBNA-1 DNA-binding inhibitors, primary screen, biochemical, fluorescence polarization. 300,000 tested, 0.34% active. AID 1950, 2009. inhibition, % at 14.8 µM; in the data active = inhibition above about 28%
pPAFAH FP inh – pPAFAH enzyme inhibitors, primary screen, biochemical, fluorescence polarization, human. Platelet-activating factor acetylhydrolase (Homo sapiens), Q13093. recombinant pPAFAH, FP-rhodamine probe fluorescence polarization. inhibition, % at 3.39 µM. 330,000 tested, 1.5% active. AID 463082, 2010;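 active = inhibition above the mean inhibition across the screen plus 3 SD, cut at about 25% in these data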;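 note: inhibitors block binding of the rhodamine activity-based probe so polarization drops; 0% = enzyme with DMSO and 100% = wells lacking pPAFAH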
PAFAH1B2 inh – PAFAH1B2 enzyme inhibitors, primary screen, biochemical, fluorescence polarization, human; inhibition, % at 3.39 µM; Platelet-activating factor acetylhydrolase IB subunit alpha2 (Homo sapiens), P68402; recombinant PAFAH1B2, FP-rhodamine activity probe; 340,000 tested, 1.2% active;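 active = inhibition above the mean of all tested compounds plus 3 SD, cut at about 24% in these data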;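 note: 0% = enzyme with DMSO and 100% = wells lacking PAFAH1B2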
PAFAH2 FP conf – PAFAH2 enzyme inhibitors, confirmation, biochemical, fluorescence polarization, human | AID 493030, 2011 | 2,300 tested, 65% active | inhibition, % at 3.39 µM | recombinant PAFAH2, FP-rhodamine activity probe | shares compounds with PAFAH2 FP inh;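 active = mean inhibition over three repeats above a set limit taken from the earlier primary screen, cut at about 30% in these data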;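 note: inhibitor blocks binding of rhodamine activity probe so polarization falls; 0% = enzyme with DMSO and 100% = wells lacking PAFAH2 protein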
* hit, by the source's call; · = no result shown. Rows were chosen to be rich in hits. Some 2.9% of all compounds tested hit in one or more screens of this group.

SMILES	PAFAH1B3 inh	ZTA counter	PAFAH2 FP inh	EBNA-1 inh	pPAFAH FP inh	PAFAH1B2 inh	PAFAH2 FP conf
O=C(NN1CCOCC1)c1ccccc1NS(=O)(=O)c1ccc(F)cc1F	2.6	·	70.0*	·	0.0	3.2	78.4*
CCC(C)c1ccccc1NC(=O)COC(=O)C1=COCCO1 (centres undefined)	11.4	-5.1	62.1*	-2.4	9.4	5.0	48.3*
O=C(CN1C(=O)S/C(=C\c2ccccn2)C1=O)Nc1ccccc1	-1.8	·	4.5	·	·	-5.4	·
O=C(CSc1nc2ccccc2c(=O)n1-c1ccccc1)NCC1CCCO1 (centres undefined)	8.0	-12.4	9.8	-5.7	1.9	4.8	·
CCn1c(N)[n+](CC(=O)Nc2ccc(SC(F)F)cc2)c2ccccc21	5.4	-7.0	4.2	2.6	1.9	0.3	·
Cc1ccc(S(=O)(=O)Nc2cccc(C(=O)N3CCCC3)c2)cc1F	1.4	-2.3	9.4	12.1	6.2	8.8	·
O=C(c1ccc2c(c1)OCO2)C1CCCN(Cc2c(F)ccc(F)c2F)C1 (centres undefined)	6.4	8.4	-4.5	0.2	3.3	-0.8	·
COc1cc(C(=O)OCC(=O)NC2CCCCC2)cc2c1OCCO2	2.7	-1.6	74.0*	·	7.9	-0.1	65.7*
CCCc1ccc2oc(C(=O)N3CCN(C4CCS(=O)(=O)C4)CC3)c(C)c2c1 (centres undefined)	9.4	9.8	4.5	5.6	22.4	3.8	·
Cc1nn(C2CCS(=O)(=O)C2)c(Cl)c1/C=C/C(=O)OCC(=O)Nc1ccccc1OC(F)F (centres undefined)	-2.8	6.8	49.5*	-8.0	0.1	4.1	43.3*
COc1ccc(C2NC(=O)N(CCCC(=O)O)C(C)=C2C(=O)OCc2ccccc2)cc1 (centres undefined)	·	14.9	·	4.5	3.9	·	·
Oc1ccc2c(c1)OCC1(O)Cc3cc(O)c(O)cc3C21 (centres undefined)	11.2	·	34.2*	·	·	12.7	11.7
c1cnn(-c2cncc(-n3cccn3)n2)c1	8.6	-9.7	4.9	-11.7	2.8	0.0	·
Cc1ccc(C(=O)OCC(=O)Nc2ncc(Cl)cc2Cl)cc1NC(=O)c1ccco1	8.7	-9.0	42.2*	-1.5	9.8	0.5	41.3*
O=C(Nc1ccccc1C(=O)N1CCCC1)c1ncoc1-c1cccc(Cl)c1	-1.9	-6.8	1.8	-0.1	4.0	1.5	·
CCOC(=O)C/C(C)=N/NC(=O)CNc1cccc(Cl)c1C	-1.0	1.9	72.3*	6.7	-2.0	3.0	63.0*
CC1CCCC(C)N1C(=O)COC(=O)CSc1ccc([N+](=O)[O-])cc1 (centres undefined)	7.9	·	4.1	·	·	11.4	·
Cc1ccc(S(=O)(=O)N2CCCCC2)cc1NC(=O)Cn1cnc2c1c(=O)n(C)c(=O)n2C	-0.5	·	-1.6	·	·	-1.8	·
Cc1ccc(C(=O)OCC(=O)Nc2ccccc2)cc1NC(=O)c1ccco1	1.3	11.3	81.5*	7.4	8.2	-7.3	81.2*
O=C1C(=Cc2ccco2)CCC1=Cc1ccco1	4.6	·	56.0*	·	·	3.5	17.6
CCOc1ncccc1C(=O)OCc1nnc(-c2ccccc2)o1	6.6	8.4	47.1*	-2.7	5.6	0.7	45.1*
Cc1ccc([N+](=O)[O-])cc1N(CC(=O)NC1CCCC1)S(C)(=O)=O	3.4	-22.5	-0.9	-12.9	-9.5	1.8	·
N#CC(C(=S)Nc1ccccc1)c1nc2ccccc2[nH]1 (centres undefined)	-0.9	3.2	16.1	-6.0	7.9	3.7	·
CCCc1cc(=O)n2[nH]c(Cc3ccccc3)nc2n1	11.6	0.3	31.1*	-0.8	7.8	11.1	15.6
Cc1cc(C(=O)OCC(=O)Nc2cc(S(=O)(=O)N3CCOCC3)ccc2Cl)c(C)o1	9.1	4.3	35.3*	9.0	7.8	-0.4	30.7*
Cc1ccc(S(=O)(=O)N2CCOCC2)cc1NC(=O)COC(=O)COc1ccccc1[N+](=O)[O-]	2.9	·	2.6	·	3.3	-1.5	·
